SARS PLP yeast: qHTS of Yeast-based Assay for SARS-CoV PLP | S. cerevisiae expressing SARS-CoV PLpro, growth rescue | Potency, µM (highest dose often 32.9 µM), for inactives: top-dose activity, positive = growth rescue, hits mostly activators | 0.19% of 330,000 active | AID 485353, 2010; calls by dose curve; note: 0% is about no effect; nearly all actives have a fitted effect of over 55% in size
Pf growth 96h: Primary qHTS for delayed death inhibitors of the malarial parasite plastid, 96 hour incubation; P. falciparum luciferase reporter growth, 96 h; AID 504834, 2011; Potency, µM (doses to about 28.7 µM), for the others: at the highest dose activity change, negative = inhibition, hits mostly inhibitors; 6.9% of 320,000 active; note: % is set by controls: 0 for no effect and ±100 for the full control effect
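Compounds incubated with erythrocytes infected by luciferase-expressing P. falciparum (2% hematocrit, 0.05% parasitemia final) for 96 hours, 37 C in 5% CO2. Growth inhibition scored as decreased luciferase luminescence.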
Pf growth 48h: Primary qHTS for delayed death inhibitors of the malarial parasite plastid, 48 hour incubation; 5.9% of 310,000 active; Potency, µM (doses to about 28.7 µM), without a hit: at the top dose activity change, negative = inhibition, actives largely listed as inhibitors; P. falciparum luciferase growth in erythrocytes, 48 h; note: % is set by controls: 0 for no effect and ±100 for the full control effect
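Read-out is firefly luciferase luminescence from an integrated reporter in P. falciparum, so falling signal marks reduced parasite growth. Infected erythrocytes were at 2% hematocrit and 0.1% parasitemia (final) in Albumax-supplemented RPMI 1640.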
Sm TGR inh: qHTS Assay for the Inhibitors of Schistosoma Mansoni Peroxiredoxins; purified TGR, DTNB reduction, TNB absorbance 405 nm; 3% of 360,000 active; Potency, µM (series often up to 114 µM), without a hit: at the top dose activity change, negative = inhibition, hits mostly inhibitors; AID 485364, 2010; note: % is set by controls: 0 for no effect and ±100 for the full control effect; nearly all actives have a fitted effect of over 60% in size
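TGR 20 nM + NADPH 100 uM (dispensed conc.), cpd preinc 15 min RT; start with NADPH (500 uM addition) then DTNB (15 mM addition). Kinetic TNB absorbance, 405 nm filter. Four-parameter Hill fit across titration.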
Starred values were filed as active, the others as inactive; ? = inconclusive; · = no result given. Most compounds without a hit are left out; they make up all but 12% or so of the library. Unless noted, calls come from the whole dose curve; as a rule, active = well fitted curve in the direction sought with a large enough effect; inconclusive = small, poorly fitted or top-dose-only effect, or another doubt; inactive = no such curve, though single readings can be large; an effect the other way counts as inactive or inconclusive. Potency is the fitted concentration of half-maximal effect.

SMILES	SARS PLP yeast	Pf growth 96h	Pf growth 48h	Sm TGR inh
Cc1ccc(C(=O)NCc2ccco2)cc1Br	-7%	-25%	·	45µM*
CCOC(=O)N1CCC(N2Cc3cccc(C(=O)Nc4cccc(F)c4)c3C2=O)CC1	2%	?	?	2%
O=C(NC(=S)Nc1c(Cl)ccc2nsnc12)c1ccco1	4%	34%	-1%	25µM*
CCn1c(NCc2cc(OC)c(OC)c(OC)c2)nc2ccccc21	18%	0.23µM*	-5%	10%
Clc1ccc(/C=N/Nc2ncnc3nc[nH]c23)cc1	0%	12µM*	?	3%
CCOc1ccc(NC(=O)Nc2ccc(NC(C)=O)cc2)cc1	-1%	38%	18%	0%
Cc1sc(NC(=O)c2ccco2)c(C(c2cccnc2)N2CCN(c3ccc(F)cc3)CC2)c1C (centres undefined)	-17%	?	2.1µM*	22µM*
Cc1cc(NC(=O)CSc2nc3ccccc3[nH]2)n(-c2ccccc2)n1	1%	4.7µM*	1.9µM*	-2%
O=C(COc1ccccc1)N/N=C/c1ccc([N+](=O)[O-])o1	-9%	10µM*	8.3µM*	?
CC(=O)Oc1ccc2nc(/C=C/c3ccccc3)oc(=O)c2c1	4%	?	21%	3%
N#Cc1c2c(c(NCc3ccco3)n3c1nc1ccccc13)CCC2	-3%	0.74µM*	1µM*	?
Cc1c(C(C)C[C@H](C)O)oc(=O)c2c1Oc1c(C)c(C(C)C[C@H](C)O)oc(=O)c1C2 (some centres undefined)	0%	3%	-23%	-17%
O=S(=O)(c1cccnc1)N1CCn2cccc2C1c1ccccc1F (centres undefined)	-1%	0%	-27%	32µM*
O=C(COc1ccc(F)cc1)N1CCC(c2ccccc2)C1 (centres undefined)	-19%	?	157%	-3%
O=C(c1ccco1)N1CCN(C(=O)c2cn(-c3ccccc3)nc2-c2ccccc2)CC1	-1%	17%	-5%	-18%
COc1ccc2oc(C(=O)N3CCN(C(=O)c4ccco4)CC3)c(C)c2c1	-3%	?	?	50µM*
CCC(=O)NCC(c1ccc2c(c1)OCO2)N1CCN(c2ccccc2)CC1 (centres undefined)	·	·	·	6%
CCC(C(=O)c1ccc(O)cc1)c1ccccc1 (centres undefined)	-24%	54%	13µM*	16%
COC(=O)c1cc2c(-c3ccccc3)c(C)c3ccccn3c-2c1C(=O)OC	-9%	?	·	-2%
CCc1ccc(-n2c(C)nc3cc(C(=O)NCCc4ccccc4)ccc32)cc1	·	·	·	12%
O=C(COc1cccc2c1CCN(Cc1ccccc1)C2=O)NCc1ccco1	18%	-25%	?	-31%
COc1ccc(CNC(=O)c2cc3cc4ccc(C)cc4nc3o2)cc1	·	·	·	-13%
CCOc1ccc2[nH]c(C(=O)N/N=C/c3ccc(OC)cc3)cc2c1	0%	-20%	-20%	2%
COc1cccc(NC(=O)CN(CCc2ccccc2)S(=O)(=O)c2ccc(Cl)cc2)c1	·	·	·	1%
N/C(=N/OC(=O)c1cccc([N+](=O)[O-])c1)c1cccc([N+](=O)[O-])c1	0%	24%	31%	·
SMILES	SARS PLP yeast	Pf growth 96h	Pf growth 48h	Sm TGR inh
COc1cccc(CNC(=O)c2ccc(Cl)c(NC3=NC4CS(=O)(=O)CC4S3)c2)c1 (centres undefined)	-2%	2.6µM*	1%	-5%
O=C(COC(=O)c1ccc(S(=O)(=O)N2CCCCC2)cc1)NCc1ccco1	0%	4%	11%	?
CC(=O)Nc1ccc(C(=O)Nc2ccc3c(c2)OCO3)cc1	3%	2.3µM*	31%	3%
CCCCn1c(=O)n(CC(O)c2ccccc2)c(=O)c2c1ncn2C1CCCC1 (centres undefined)	-22%	?	2.9µM*	21%
Cc1oc(-c2ccccc2)nc1CNS(=O)(=O)c1ccc(Cl)cc1	·	·	·	6%
CNC(=S)NNC(=O)COc1ccc(C)c(C)c1	13µM*	103%	30%	-2%
COc1cc(NC(=O)CSc2nc(-c3ccco3)cc(C(F)(F)F)n2)cc(OC)c1OC	·	·	·	8%
CCn1c(SCC(=O)Nc2cc(Cl)ccc2OC)nnc1C1CC1	0%	2%	7%	21%
C=CCNc1cc(C(F)(F)F)nc(-c2ccccn2)n1	8%	4.1µM*	6.6µM*	-3%
COc1ccc(NC(=O)CN(C)S(=O)(=O)c2ccc(Cl)cc2)cn1	-4%	?	?	-11%
CCCCN(CC)Cc1ccc(CNS(=O)(=O)c2cc3c(cc2Cl)NC(=O)CO3)o1	·	·	·	-18%
CS(=O)(=O)N(CC(=O)N1CCN(Cc2ccc3c(c2)OCO3)CC1)Cc1ccc(Cl)cc1	8%	1.9µM*	·	0%
Cc1nc(C(C)NC(=O)CCc2nnc(Cc3c[nH]c4ccccc34)o2)cs1 (centres undefined)	0%	4.7µM*	-24%	-35%
Cc1cc(NC(=O)CCN2C(=O)/C(=C\c3ccccc3Cl)SC2=S)no1	-1%	0.033µM*	22%	-3%
CCCCCCCCCCCCCCCC[N+](C)(C)C	·	2.9µM*	4.1µM*	9%
CCN1C(=O)[C@@H]2[C@@H](c3ccc(-c4ccc(OC)cc4)c(OC)c3)N3CCCC[C@@]3(C(=O)OC)[C@@H]2C1=O	-5%	4.1µM*	2.9µM*	-34%
CCOC(=O)c1sc(=S)n(-c2ccccc2)c1SC	3%	13µM*	12µM*	1%
CCN(CC)C(=O)Oc1c(Cl)cc(Cl)c2cccnc12	0%	24%	-7%	·
COC(=O)CC1C(=O)NC2CCCCC2N1C(=O)CCl (centres undefined)	3%	?	?	6.3µM*
O=C(c1ccoc1)N1CCC(CO)(CCc2ccccc2)CC1	-1%	12µM*	6%	7%
CCOC(=O)C[n+]1ccc2c([nH]c3ccccc32)c1C	1%	10µM*	-21%	1%
O=C1NC(=O)/C(=C\c2ccc(Sc3ccc(Cl)cc3)o2)N1	-12%	?	·	50µM*
Cc1ccccc1CNC(=O)Cn1ccc2cc(S(=O)(=O)N3CCCCC3)ccc21	·	·	·	-9%
CN(C)c1nc(N)c([N+](=O)[O-])c(N2CCCCCC2)n1	3%	13%	12%	11%
CN1CCc2nc(N)c(C#N)c(-c3ccccc3)c2C1	19%	2%	-6%	-7%
CCC(Oc1ccccc1)C(=O)Nc1ccc(OCc2cc(=O)n3ccc(C)cc3n2)cc1 (centres undefined)	·	·	·	-2%
Cc1ccc2nc(N3C(=O)C(O)=C(C(=O)c4ccc(C)o4)C3c3ccc(O)cc3)sc2c1 (centres undefined)	5%	-30%	5%	-4%

Assay outcomes: PubChem BioAssay, National Center for Advancing Translational Sciences (NCATS)
